According to PMC8769072, “Proteome‐scale mapping of binding sites in the unstructured regions of the human proteome” (Molecular Systems Biology, 2022):

Experiments:
[1] = molecular target: YAP1 169-207, P46937
[2] = molecular target: WDR5 21-334, P61964
[3] = molecular target: YES1 90-152, P07947
[4] = molecular target: VASP 1-114, P50552
Sequence of VASP 1-114, P50552 (P50552 1-114): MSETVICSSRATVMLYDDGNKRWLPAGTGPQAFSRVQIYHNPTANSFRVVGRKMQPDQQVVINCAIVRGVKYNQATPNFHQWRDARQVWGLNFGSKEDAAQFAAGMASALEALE

Sequence of YES1 90-152, P07947 (P07947 90-152): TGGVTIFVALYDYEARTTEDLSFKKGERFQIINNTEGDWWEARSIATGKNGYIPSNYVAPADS
Sequence of YAP1 169-207, P46937 (P46937 169-207): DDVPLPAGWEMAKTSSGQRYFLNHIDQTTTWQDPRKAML

B1: TMEM52, Q8NDY8 (peptide)
chain: SMAPPAYSLYTPEPPP
Q: Which “selected by phage display” value [1] does the source give for B1 here?
A: The value was “confidence 3 (active)”.

B2: RRAD, P55042 (peptide)
chain: WEQDGGRWLPGHAMAM
Q: Which “selected by phage display” value [2] does the source give for B2 here?
A: The value was “confidence 2 (active)”.

B3: STPG3, Q8N7X2 (peptide)
chain: TGTPQESLPTYTQTLR
Q: With B3 as the binder, how does the “selected by phage display” value [1] read?
A: The value was “confidence 3 (active)”.

B4: SLC39A5, Q6ZMH5 (peptide)
chain: DMLPALLRPPEPLPTP
Q: With B4 as the binder, how does the “selected by phage display” value [3] read?
A: Its value is “confidence 2 (active)”.

B5: ANKRD17, O75179 (peptide)
chain: PSAMLPIYPAIDIDAQ
Q: B5 was tested. Which “selected by phage display” value [1] did it give?
A: Its value is “confidence 2 (active)”.

B6: KNL1, Q8NG31 (peptide)
chain: SPSQYINEENLPVYPD
Q: Which “selected by phage display” value [1] does the source give for B6 here?
A: The value was “confidence 2 (active)”.

B7: AR, P10275 (peptide)
chain: DFTAPDVWYPGGMVSR
Q: How did the “selected by phage display” value [2] turn out when B7 was run?
A: The value was “confidence 2 (active)”.

B8: WBP1, Q96G27 (peptide)
chain: PPAYEDVVHRPGTPPP
Q: Which “selected by phage display” value [1] does the source give for B8 here?
A: The value was “confidence 3 (active)”.

B9: RNF223, E7ERA6 (peptide)
chain: NLRALPLPPRPPATST
Q: With B9 as the binder, how does the “selected by phage display” value [3] read?
A: The value was “confidence 3 (active)”.

B10: VWA5B2, Q8N398 (peptide)
chain: HSSRELPSRPDGVLHV
Q: For B10, which “selected by phage display” value [3] is on record?
A: Its value is “confidence 3 (active)”.

B11: ZC3H4, Q9UPT8 (peptide)
chain: ARTVLWNPEDLIPLPI
Q: With B11 as the binder, how does the “selected by phage display” value [2] read?
A: Its value is “confidence 2 (active)”.

B12: MYO1E, Q12965 (peptide)
chain: APPPPGYHQNGVIRNQ
Q: Which “selected by phage display” value [1] does the source give for B12 here?
A: Its value is “confidence 3 (active)”.

B13: RSPH6A, Q9H0K4 (peptide)
chain: MGDLPPYPERPAQQPP
Q: Which “selected by phage display” value [1] does the source give for B13 here?
A: Its value is “confidence 2 (active)”.

B14: RPL13AP3, Q6NVV1 (peptide)
chain: SLDALKVFDGIPPPYD
Q: How did the “selected by phage display” value [1] turn out when B14 was run?
A: Its value is “confidence 2 (active)”.

B15: SPATA5, Q8NB90 (peptide)
chain: IPTSRSTPYKPIDDRI
Q: With B15 as the binder, how does the “selected by phage display” value [2] read?
A: Its value is “confidence 2 (active)”.

B16: TMEM52, Q8NDY8 (peptide)
chain: EPPPSYDEAVKMAKPR
Q: B16 was tested. Which “selected by phage display” value [1] did it give?
A: Its value is “confidence 3 (active)”.

B17: GAB1, Q13480 (peptide)
chain: SSATLPPPYQLINVPP
Q: Which “selected by phage display” value [1] does the source give for B17 here?
A: The value was “confidence 4 (active)”.

B18: PIKFYVE, Q9Y2I7 (peptide)
chain: GSPMVPSYETSVSPQA
Q: Which “selected by phage display” value [1] does the source give for B18 here?
A: Its value is “confidence 2 (active)”.

B19: FOXJ3, Q9UPW0 (peptide)
chain: MPPPGYPHIPQALSTP
Q: B19 was tested. Which “selected by phage display” value [1] did it give?
A: The value was “confidence 4 (active)”.

B20: NHSL1, Q5SYE7 (peptide)
chain: SPVFPPPPPEALIPFA
Q: For B20, which “selected by phage display” value [4] is on record?
A: The value was “confidence 3 (active)”.

B21: EHMT1, Q9H9B1 (peptide)
chain: SARVNPQDGTNTLTRI
Q: B21 was tested. Which “selected by phage display” value [2] did it give?
A: The value was “confidence 2 (active)”.

B22: MED12L, Q86YW9 (peptide)
chain: SPQLPQYPGLQQAQTM
Q: With B22 as the binder, how does the “selected by phage display” value [1] read?
A: The value was “confidence 3 (active)”.

B23: SVEP1, Q4LDE5 (peptide)
chain: SARSGYVIQGSSDLIA
Q: With B23 as the binder, how does the “selected by phage display” value [2] read?
A: The value was “confidence 2 (active)”.

B24: ARHGAP5, Q13017 (peptide)
chain: EAPPPYSPIGDDVQLL
Q: For B24, which “selected by phage display” value [1] is on record?
A: Its value is “confidence 3 (active)”.

B25: DVL2, O14641 (peptide)
chain: APHPYSPQPPPYHELS
Q: For B25, which “selected by phage display” value [1] is on record?
A: Its value is “confidence 3 (active)”.

B26: USP10, Q14694 (peptide)
chain: TPRSSVELPPYSGTVL
Q: Which “selected by phage display” value [1] does the source give for B26 here?
A: Its value is “confidence 2 (active)”.

B27: CUEDC1, Q9NWM3 (peptide)
chain: SPPAYHMHVFDRPYPL
Q: With B27 as the binder, how does the “selected by phage display” value [1] read?
A: The value was “confidence 3 (active)”.

B28: FOXI1, Q12951 (peptide)
chain: PTMTPPPYLPGPNASP
Q: With B28 as the binder, how does the “selected by phage display” value [1] read?
A: Its value is “confidence 4 (active)”.

B29: CHMP1B, Q7LBR1 (peptide)
chain: NQAVNFLRMSARVDAV
Q: How did the “selected by phage display” value [2] turn out when B29 was run?
A: Its value is “confidence 2 (active)”.

B30: BSN, Q9UPA5 (peptide)
chain: VKRTLPSPPPEEAHLP
Q: For B30, which “selected by phage display” value [3] is on record?
A: Its value is “confidence 3 (active)”.

B31: FNDC3B, Q53EP0 (peptide)
chain: AYPPSYPSAMSPTHHL
Q: Which “selected by phage display” value [1] does the source give for B31 here?
A: Its value is “confidence 2 (active)”.

B32: PEAR1, Q5VY43 (peptide)
chain: SSENPYATIRDLPSLP
Q: For B32, which “selected by phage display” value [3] is on record?
A: Its value is “confidence 4 (active)”.

B33: ZNF783, Q6ZMS7 (peptide)
chain: LPPYPEHLTSPLSPAQ
Q: How did the “selected by phage display” value [1] turn out when B33 was run?
A: The value was “confidence 2 (active)”.

B34: CBL, P22681 (peptide)
chain: DKPLPVPPTLRDLPPP
Q: Which “selected by phage display” value [3] does the source give for B34 here?
A: Its value is “confidence 4 (active)”.

B35: CSRNP1, Q96S65 (peptide)
chain: QALPDYSLGPHYTSQK
Q: Which “selected by phage display” value [1] does the source give for B35 here?
A: The value was “confidence 2 (active)”.

B36: TMEM158, Q8WZ71 (peptide)
chain: AAATAGAPTALPAYPA
Q: How did the “selected by phage display” value [1] turn out when B36 was run?
A: The value was “confidence 2 (active)”.

B37: VPS54, Q9P1Q0 (peptide)
chain: VDPSKHIRPVPSLPDV
Q: For B37, which “selected by phage display” value [3] is on record?
A: The value was “confidence 2 (active)”.

B38: NDFIP2, Q9NV92 (peptide)
chain: TEVYGEFYPVPPPYSV
Q: How did the “selected by phage display” value [1] turn out when B38 was run?
A: The value was “confidence 4 (active)”.

B39: TPSG1, Q9NRR2 (peptide)
chain: YTREGEPLPPPYSLRE
Q: B39 was tested. Which “selected by phage display” value [1] did it give?
A: The value was “confidence 3 (active)”.

B40: NLGN1, Q8N2Q7 (peptide)
chain: HEVVLRTAAPPDYTLA
Q: B40 was tested. Which “selected by phage display” value [1] did it give?
A: Its value is “confidence 3 (active)”.

B41: LDLRAD3, Q86YD5 (peptide)
chain: ASEVGSPPSYSEALLD
Q: Which “selected by phage display” value [1] does the source give for B41 here?
A: The value was “confidence 3 (active)”.

B42: ALKBH5, Q6P6C2 (peptide)
chain: SVLPPSYASDRLSGNN
Q: For B42, which “selected by phage display” value [1] is on record?
A: Its value is “confidence 2 (active)”.

B43: MAGEB18, Q96M61 (peptide)
chain: EYQQVPNSDPPRYEFL
Q: With B43 as the binder, how does the “selected by phage display” value [1] read?
A: Its value is “confidence 2 (active)”.

B44: TMEM59L, Q9UK28 (peptide)
chain: LYPPPSHAAEDSLPPY
Q: Which “selected by phage display” value [1] does the source give for B44 here?
A: Its value is “confidence 2 (active)”.

B45: KLF5, Q13887 (peptide)
chain: PPPSYAATIASKLAIH
Q: With B45 as the binder, how does the “selected by phage display” value [1] read?
A: Its value is “confidence 3 (active)”.

B46: SMAD1, Q15797 (peptide)
chain: ADTPPPAYLPPEDPMT
Q: Which “selected by phage display” value [1] does the source give for B46 here?
A: Its value is “confidence 2 (active)”.

B47: SMARCC1, Q92922 (peptide)
chain: HQQPPPYPLMHHQMPP
Q: How did the “selected by phage display” value [1] turn out when B47 was run?
A: The value was “confidence 3 (active)”.

B48: LPIN2, Q92539 (peptide)
chain: EYEKLPAYLATSPIPT
Q: B48 was tested. Which “selected by phage display” value [1] did it give?
A: The value was “confidence 3 (active)”.

B49: SLC34A2, O95436 (peptide)
chain: IELLPSYSTATLIDEP
Q: How did the “selected by phage display” value [1] turn out when B49 was run?
A: Its value is “confidence 3 (active)”.

B50: EPPK1, P58107 (peptide)
chain: MSGHTLPPLPVPGTNS
Q: How did the “selected by phage display” value [3] turn out when B50 was run?
A: The value was “confidence 3 (active)”.

B51: PDZRN4, Q6ZMN7 (peptide)
chain: SARSTPLTVDRSPDSS
Q: With B51 as the binder, how does the “selected by phage display” value [2] read?
A: The value was “confidence 2 (active)”.

B52: SIPA1, Q96FS4 (peptide)
chain: PQNRTSAYSLEHADLG
Q: With B52 as the binder, how does the “selected by phage display” value [2] read?
A: Its value is “confidence 2 (active)”.

B53: TBP, P20226 (peptide)
chain: NNSLPPYAQGLASPQG
Q: With B53 as the binder, how does the “selected by phage display” value [1] read?
A: The value was “confidence 3 (active)”.

B54: TRERF1, Q96PN7 (peptide)
chain: LQEQQQQQMHLQPPSY
Q: How did the “selected by phage display” value [1] turn out when B54 was run?
A: The value was “confidence 2 (active)”.

B55: NDFIP2, Q9NV92 (peptide)
chain: ASSAPALETDSSPPPY
Q: How did the “selected by phage display” value [1] turn out when B55 was run?
A: Its value is “confidence 2 (active)”.

B56: ANK3, Q12955 (peptide)
chain: ESLPSYLESSRVNTPV
Q: For B56, which “selected by phage display” value [1] is on record?
A: The value was “confidence 4 (active)”.

B57: ARID2, Q68CP9 (peptide)
chain: IAPPQYVTTSASNIVS
Q: For B57, which “selected by phage display” value [1] is on record?
A: Its value is “confidence 4 (active)”.

B58: TFAP2E, Q6VUC0 (peptide)
chain: AEFQPPYFPPPYPQPP
Q: Which “selected by phage display” value [1] does the source give for B58 here?
A: Its value is “confidence 2 (active)”.

B59: SOBP, A7XYQ1 (peptide)
chain: LLPPPPPGAPLPSLPF
Q: Which “selected by phage display” value [3] does the source give for B59 here?
A: The value was “confidence 2 (active)”.

B60: XIRP2, A4UGR9 (peptide)
chain: EFPPPPPDVLQTSVDV
Q: With B60 as the binder, how does the “selected by phage display” value [4] read?
A: Its value is “confidence 4 (active)”.

B61: ARID2, Q68CP9 (peptide)
chain: HPPTYVQNVVPQNTPM
Q: For B61, which “selected by phage display” value [1] is on record?
A: The value was “confidence 2 (active)”.

B62: MFSD6, Q6ZSS7 (peptide)
chain: DGKGAKPPEYRNYQIV
Q: How did the “selected by phage display” value [1] turn out when B62 was run?
A: Its value is “confidence 3 (active)”.
